Compounds with a hit are over-represented: about 2% of the library has one in this group of screens.
ABHD5-PLIN5 inh = ABHD5-PLIN5 interaction inhibitors, primary screen, cell lysate, split luciferase complementation, luminescence | Perilipin-5 (Homo sapiens) + 1-acylglycerol-3-phosphate O-acyltransferase ABHD5 (Homo … | Split G. princeps luciferase complementation, 4 h | inhibition, % at 4 µM | 360,000 tested, 0.78% active | AID 602281, 2012;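 active = inhibition above the mean inhibition across every tested compound plus 3 SD, cut at about 22% in these data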;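 also: 0% = DMSO only wells and the 100% control is not disclosed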
Exocytosis inh = LAMP-1 surface exposure blockers, TALL-104 cells – cell-based, flow cytometry, MLPCN library, primary screen; TALL-104 LAMP-1 surface exposure; cells stimulated with thapsigargin and PMA; inhibition, % at 10 µM; 360,000 tested, 0.66% active;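 active = inhibition above about 55%, limit read from the data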
B2AR ag = beta2AR agonists driving receptor internalization, primary screen, cell-based, FAP fluorogen, flow cytometry; 340,000 tested, 0.43% active; Am2.2-beta2AR cells; response, % (test concentration not listed);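 active = response above a set limit, near 3 SD of response in nonfluorescent compounds, cut at about 42% in these data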
TLR4 MyD88 comp = inhibitors of TLR4-MyD88 association in cells, primary screen, cell-based, HeLa CL3-4, BLA complementation, FRET ratio; Toll-like receptor 4 (Homo sapiens) + Myeloid differentiation primary response protein …; HeLa CL3-4 TLR4/MyD88 BLA complementation; inhibition, % at 8.4 µM; 200,000 tested, 0.18% active; in the data active = inhibition above about 25%;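 also: 0% = vehicle and 100% = reference inhibitor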
NOD2 RIPK2 PPI = NOD2-RIPK2 binding disruptors in cells, primary screen, fluorescence, CHO cells, BLA complementation | 360,000 tested, 0.38% active | Receptor-interacting serine/threonine-protein kinase 2 (Homo sapiens), O43353 | CCF4 ratio | inhibition, % at 4.98 µM; in the data active = inhibition above about 21%;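 also: 0% = vehicle only and 100% = reference blocker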
Target sequence (O43353 whole entry, looked up): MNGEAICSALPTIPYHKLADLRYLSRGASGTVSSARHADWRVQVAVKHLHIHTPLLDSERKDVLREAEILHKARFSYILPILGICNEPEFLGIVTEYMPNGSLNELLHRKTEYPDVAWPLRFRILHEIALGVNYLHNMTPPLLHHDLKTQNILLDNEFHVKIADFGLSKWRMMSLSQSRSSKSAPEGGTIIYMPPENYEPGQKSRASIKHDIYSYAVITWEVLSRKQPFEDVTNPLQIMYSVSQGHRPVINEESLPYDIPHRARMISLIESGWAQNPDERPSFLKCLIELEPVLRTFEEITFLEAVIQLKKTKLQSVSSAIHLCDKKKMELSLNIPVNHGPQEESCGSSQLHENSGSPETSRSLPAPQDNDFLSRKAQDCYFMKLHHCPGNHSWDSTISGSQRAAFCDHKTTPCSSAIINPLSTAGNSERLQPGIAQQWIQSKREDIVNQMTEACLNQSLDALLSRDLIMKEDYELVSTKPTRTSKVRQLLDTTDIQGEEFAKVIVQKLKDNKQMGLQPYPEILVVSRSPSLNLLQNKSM
TLR9-MyD88 block = inhibitors of TLR9-MyD88 association in cells, primary screen, cell-based, CHO, BLA complementation, fluorescence; Toll-like receptor 9 (Homo sapiens) + Myeloid differentiation primary response protein …; inhibition, % at 4.98 µM; 340,000 tested, 0.21% active; CCF4 FRET ratio;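 active = inhibition above the mean over all tested compounds plus 3 SD, cut at about 21% in these data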;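 also: 0% = DMSO only wells and 100% = clavulanate BLA inhibitor control wells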
Beta2AR ag CP1 = beta2AR agonists via receptor internalization, confirmation, cell-based, FAP fluorogen, flow cytometry, single point, cherry pick 1. shares compounds with B2AR ag. Am2.2-beta2AR cells, FAP surface receptor; active compounds read low. percent response (surface receptor), % at 10 µM. 1,100 tested, 25% active;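 active = surface receptor percent response at or below 58%, roughly 3 SD from nonfluorescent compounds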
B2AR FAP counter = counter-screen for beta-2AR agonists: fluorescence in Am2.2 cells; shares compounds with B2AR ag; 1,100 tested, under 10 active; FAP fluorogen flow cytometry, fluorescence counterscreen; active compounds read low; calls only at 10 µM;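 active = percent response below a set limit in fluorescence channel 1 and below 50% in channel 8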
Numbers without * were called inactive; i = inactive; . = no result given.

SMILES | ABHD5-PLIN5 inh | Exocytosis inh | B2AR ag | TLR4 MyD88 comp | NOD2 RIPK2 PPI | TLR9-MyD88 block | Beta2AR ag CP1 | B2AR FAP counter
Cc1ccccc1NC1=CC(=O)CC(C)(C)C1 | 0.6 | 5.1 | 12.2 | 5.3 | -2.1 | -1.0 | . | .
O=C1CC(c2cc(Br)ccc2F)c2cc3c(cc2N1)CCC3 (configuration not stated) | 4.7 | 4.3 | 56.2* | 21.5 | 6.7 | 10.3 | 95.2 | i
CC(C)OC(=O)CSc1nnc(-c2cnccn2)n1Cc1ccco1 | -4.9 | 0.4 | 4.5 | 8.2 | -13.9 | -3.6 | . | .
CC(C)C(=O)Nc1ccc2c(c1)C(=O)N(CCC(=O)O)C2=O | 11.7 | 4.0 | 42.7* | 1.1 | 11.1 | -3.5 | 104.8 | i
O=C(NCC(c1cccs1)N1CCOCC1)c1ccccc1NS(=O)(=O)c1ccc(Cl)c([N+](=O)[O-])c1 (configuration not stated) | -6.2 | -0.5 | 63.3* | -8.5 | 0.3 | -5.8 | 93.8 | i
C=CCn1c(CCNC(=O)c2cccs2)nnc1SCC(=O)Nc1cccc(Cl)c1C | -4.3 | -1.4 | 60.3* | -3.1 | -4.1 | 0.0 | 60.2 | i
c1ccc(-c2nnc(SCc3nc4ccccc4[nH]3)n2Cc2ccco2)cc1 | 6.8 | -2.1 | -11.9 | 1.5 | 8.1 | 10.2 | 137.6 | i
COC(=O)c1ccc(C(=O)OC)c(NC(=O)CSc2cccc[n+]2[O-])c1 | -2.0 | -0.9 | 3.7 | 3.1 | -14.6 | 6.4 | 102.2 | i
CC(=O)Nc1ccc(S(=O)(=O)NCCc2csc(-c3cccnc3)n2)cc1 | -4.4 | 1.0 | 83.0* | . | -6.3 | 0.0 | 13.4* | i
Cc1nc(CC(=O)NNS(=O)(=O)c2cccc(Cl)c2Cl)cs1 | -1.9 | -21.2 | -5.0 | . | -1.4 | -4.7 | . | .
N#CC1=C(N)OC2=C(CCc3ccccc32)C1c1ccccc1 (configuration not stated) | -5.5 | 0.0 | 42.8* | -7.5 | -9.4 | -2.8 | 28.4* | i
O=C(CNC(=O)N1CC(=O)Nc2ccccc21)Nc1ccccc1 | -0.5 | -2.4 | -19.9 | . | 5.1 | 1.5 | . | .
O=C(COc1ccc(S(=O)(=O)N2CCOCC2)cc1)Nc1ccccc1C(F)(F)F | 1.9 | -2.1 | -6.7 | -1.9 | -11.1 | 4.0 | 112.3 | i
O=C(Nc1cccc(-c2nc3ncccc3o2)c1)c1sc2cc(Cl)ccc2c1Cl | -4.4 | -0.5 | 42.4* | -0.4 | -5.3 | -0.2 | 12.3* | i
CCOC(=O)c1c(C)[nH]c(C)c1C(=O)COC(=O)c1cccc(S(=O)(=O)N(CC)CC)c1 | -8.7 | 5.6 | 44.3* | -8.9 | 3.4 | 7.9 | 117.7 | i
O=C(C[C@@H]1CC[C@H](NS(=O)(=O)c2ccccc2F)[C@@H](CO)O1)NCCCN1CCOCC1 | -10.6 | 5.5 | . | . | 11.3 | . | . | .
C[C@H]1Cn2cnc(C(=O)NCc3ccc(CNC(=O)OC(C)(C)C)cc3)c2C(=O)N1 | -6.2 | 2.3 | . | . | -9.2 | -3.8 | . | .
COc1ccccc1C(CCNCc1ccc(N(C)C)cc1)c1ccc(OC(C)C)cc1 (configuration not stated) | 1.4 | 10.7 | 64.7* | . | 9.0 | -17.0 | 61.7 | i
O=C(CSc1nc2ccccc2c(=O)n1-c1ccc(F)cc1F)c1c[nH]c2ccccc12 | -0.7 | -13.8 | 45.1* | -10.2 | -4.1 | 8.5 | 112.3 | i
O=c1[nH]c2ccccc2cc1CN(Cc1cccnc1)S(=O)(=O)c1ccc([N+](=O)[O-])cc1 | 0.7 | 2.6 | -18.1 | . | 4.8 | 14.6 | 150.7 | i
Brc1ccc(-c2nnc(Cc3ccccc3)o2)cc1 | -7.3 | -5.2 | -14.0 | . | 7.0 | . | 133.2 | i
C[C@@H]1CCCCCCCCC(=O)OCCN(C(=O)OC(C)(C)C)[C@H](C)CCCCCCCCC(=O)OCCN(C(=O)OC(C)(C)C)[C@H](C)CCCCCCCCC(=O)OCCN(C(=O)OC(C)(C)C)[C@H](C)CCCCCCCCC(=O)OCCN1C(=O)OC(C)(C)C | -5.1 | -1.6 | -1.4 | . | -12.2 | 7.8 | . | .
O=C(CSc1nnc(C2CC2)n1C1CC1)N1CCN(c2ccc(O)cc2)CC1 | 5.8 | -6.5 | . | . | -8.8 | -10.8 | . | .
O=C(Nc1cccc(-c2nc3ncccc3o2)c1)c1sc2ccccc2c1Cl | -2.6 | 5.1 | 29.8 | 4.2 | -8.8 | 3.3 | . | .
CC(=O)N1CCSc2ccc(S(=O)(=O)NCCc3ccc(Cl)cc3)cc21 | -12.0 | 1.6 | -4.5 | . | -6.0 | -14.0 | . | .
SMILES | ABHD5-PLIN5 inh | Exocytosis inh | B2AR ag | TLR4 MyD88 comp | NOD2 RIPK2 PPI | TLR9-MyD88 block | Beta2AR ag CP1 | B2AR FAP counter
COc1ccc(Cl)cc1NS(=O)(=O)N1CCOCC1 | -2.3 | -1.5 | 50.5* | . | -10.0 | 2.0 | 118.7 | i
CC12CCC(O)CC1=CCC1C2CCC2(C)C(c3ccn[nH]3)CCC12 (configuration not stated) | 0.3 | -4.9 | 44.1* | . | -0.5 | -1.9 | 67.0 | i
Clc1ccc(-c2nnc3sc(-c4ccc(Br)o4)nn23)cc1 | 0.6 | 0.1 | -312.8 | 4.6 | -4.6 | 3.1 | . | .
COc1ccc(S(=O)(=O)N2CCN(C(=O)c3ccc([N+](=O)[O-])o3)CC2)cc1 | 7.2 | 8.0 | -0.1 | . | 3.4 | 9.6 | . | .
O=C1CN(S(=O)(=O)c2ccc(Br)cc2)c2ccccc2N1 | -4.4 | -2.2 | -6.0 | . | -7.2 | -4.4 | . | .
CCc1nnc(NC(=O)c2ccc(COc3ccc(C)cc3)o2)s1 | -4.4 | 0.3 | 1.4 | -12.5 | -5.2 | -5.5 | . | .
Fc1ccc(C2CCNCC2COc2ccc3c(c2)OCO3)cc1 (configuration not stated) | 6.7 | 31.9 | 12.1 | . | -4.5 | -1.2 | . | .
c1ccc(CSc2cc3ccccc3[nH]2)cc1 | -6.3 | -3.2 | 5.5 | . | -4.7 | 7.4 | . | .
COc1ccc(N2CCN(CC(=O)Nc3ccc(C)cc3)CC2)cc1 | -14.6 | -30.5 | 12.1 | . | 5.7 | 6.3 | . | .
Cc1cc(N2CCN(c3ccc([N+](=O)[O-])c4cccnc34)CC2)c2ccccc2n1 | 6.1 | 45.4 | 95.0* | 0.2 | 11.7 | -8.0 | 79.5 | i
CN(C)CCNC(=O)c1sc2nc(-c3ccccc3)cc(C(F)(F)F)c2c1N | -2.1 | 19.6 | -37.0 | . | 17.0 | 10.5 | . | .
COc1ccc(N(C(=O)c2snc(C(N)=O)c2N)C(C(=O)NC2CCCC2)c2ccco2)c(OC)c1 (configuration not stated) | 3.6 | 2.9 | 70.0* | . | -5.8 | 0.0 | 115.7 | i
